# Laboratory results reported in PubChem BioAssay AID618 (Sanford-Burnham Center for Chemical Genomics, 2007).
# The campaign covered roughly 87,000 compounds. About 540 (0.62%) were called active. No rule for the calls is given here. The list comes from a sample in which actives are over-represented; it also holds similar structures and randomly drawn compounds. A call without a number means that no potency is given here. Potency and affinity values are given separately.
# Assay: inhibitors of MT1-MMP promoter transcription, cell-based, luciferase reporter, luminescence (AID 618);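 also: actives suppress MT1-MMP promoter-driven transcription so potencies describe inhibitors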
# Conditions: MT1-MMP promoter luciferase reporter cells
row,SMILES,outcome
1,CCCN(CCC)S(=O)(=O)c1ccc(NS(=O)(=O)c2ccc(F)cc2)cc1,inactive
2,O=C(Nc1ccc2c(c1)OCCO2)C1CCCN(c2ncccn2)C1 (stereo unspecified),active
3,Cc1cc(-c2nn3c(C)nnc3s2)ccc1NC(=O)C(C)(C)C,inactive
4,c1ccc(-c2ccccn2)nc1,inactive
5,O=C(NCc1ccccc1)C(c1cccnc1)N(Cc1ccco1)C(=O)c1ccccn1 (stereo unspecified),inactive
6,CCCCN1CC(C(=O)NCc2ccc(C)cc2)CC1=O (stereo unspecified),inactive
7,O=C(Nc1ccccc1C(=O)N1CCN(c2ccccc2)CC1)c1ccco1,inactive
8,O=C(O)C1CCCCC1C(=O)NC1CCCCC1 (stereo unspecified),inactive
9,O=c1c2ccccc2nc2n1CCCCC2,inactive
10,O=C(c1cc(-c2ccc(Cl)cc2Cl)on1)N1CCN(C(=O)c2ccco2)CC1,inactive
11,O=C(O)Cc1ccc(C(=O)c2cccs2)s1,inactive
12,Cc1c(C(=O)NCc2ccoc2)oc2ccc3c(c12)C(=O)CC(C)(C)O3,inactive
13,CCCC1=NCCn2cccc21,inactive
14,Cc1nc(Cl)sc1C(=O)O,inactive
15,COC(=O)CSc1nnc(-c2ccncc2)o1,inactive
16,COc1ccc(-c2nn(C)c3sc(C(=O)NCc4ccco4)cc23)cc1OC,inactive
17,Cc1noc(C)c1CSc1nc2[nH]ncc2c(=O)n1-c1ccccc1,active
18,Cc1cc(C)n(CC(O)Cn2ccc3ccccc32)n1 (stereo unspecified),inactive
19,Cn1c(-c2ccco2)nc2cc3ccccc3cc21,active
20,CC(C)CNC(=O)c1ccccc1NC(=O)c1ccccc1N(C)S(C)(=O)=O,inactive
21,c1cc(-c2nc3ccccc3o2)nc(-c2nc3ccccc3o2)c1,inactive
22,Cc1ccc(NC(=O)N2CCOCC2)c(C)c1,inactive
23,COc1ccc(C2C(C#N)=C(N)N3C(=C2C#N)Sc2ccccc23)cc1 (stereo unspecified),inactive
24,COc1ccc(Nc2cc(C)nc3nc(C)nn23)cc1Cl,inactive
25,Cc1ccc(NC2=C/C(=N\S(=O)(=O)c3cccs3)c3ccccc3C2=O)c(C)c1,inactive
26,Cc1ccc(Cl)cc1NC(=O)CCC(=O)Nc1cc(Cl)ccc1C,inactive

row,SMILES,outcome
1,Cc1ccc(C)c(N(CC(=O)NC2CCCCC2)C(=O)CCC(=O)Nc2ccccn2)c1,inactive
2,COc1ccccc1CC(=O)N1CCN(c2cccc(C(F)(F)F)c2)CC1,inactive
3,COc1ccc2c(c1)Cc1sc(NC(=O)c3ccco3)nc1-2,inactive
4,CSc1cc(-c2ccccc2)n(Cc2ccccc2Cl)c(=O)c1C#N,active
5,CCOc1ccc(-c2nnc(-c3cccs3)o2)cc1,inactive
6,c1ccc(-c2cc(-c3nc(-c4ccccn4)no3)c3ccccc3n2)cc1,inactive
7,CCCC1(C(=O)OC)NC(c2cc(OC)c(OC)c(OC)c2)C2C(=O)N(CC)C(=O)C21 (stereo unspecified),inactive
8,Cc1ccc2nc(N/N=C\c3ccc([N+](=O)[O-])o3)nc(-c3ccccc3)c2c1,inactive
9,COc1cccc(NC2=NCC(=O)N2Cc2cccs2)c1,inactive
10,c1c2c(cc3sc(N4CCCCC4)nc13)OCO2,active
11,CC(=O)c1cccc(NC(=O)c2cc3ccccn3n2)c1,inactive
12,COc1cc(C2c3c(oc4cc(C)c(C)cc4c3=O)C(=O)N2c2cc(C)ccn2)ccc1O (stereo unspecified),inactive
13,CC(=O)N(CCc1ccccc1C)Cc1cc2cc3c(cc2[nH]c1=O)OCO3,inactive
14,CCCOc1ccccc1C1CC(=O)Nc2cc3c(cc21)OCCO3 (stereo unspecified),inactive
15,O=C(CSc1nnc(COc2ccc(F)cc2)o1)N1c2ccccc2CCc2ccccc21,inactive
16,COc1ccccc1C(=O)Nc1nc(-c2cccs2)c(NC(C)=O)s1,inactive
17,Clc1ccc(-c2nnc(-c3ccccc3)o2)c(Cl)c1,inactive
18,O=C(CCS(=O)(=O)c1cccs1)N1CCCC1,inactive
19,O=C(c1ccco1)N1CCN(C(=O)N2c3ccccc3Sc3ccccc32)CC1,active
20,COC(=O)/C=c1/sc2nc3ccccc3n2c1=O,inactive
21,CCc1ccc(OCc2nc(-c3ccccn3)no2)c(Br)c1,active
22,CCOC(=O)Cc1csc(SCC(=O)Nc2sc3c(c2C(N)=O)CCC3)n1,inactive
23,O=c1[nH]c(=O)n([C@H]2C[C@H](O)[C@@H](CO)O2)cc1C(F)(F)F,inactive
24,CCOc1cc(/C=N/N=C(/N)c2nonc2N)cc(Br)c1OCc1ccc(Cl)cc1,inactive
25,CC(C)(/C=N/O)/[N+]([O-])=C/c1ccco1,inactive
26,O=C(NCCCO)C12CC3CC(CC(C3)C1)C2,inactive

row,SMILES,outcome
1,O=C(O)c1cccc(COc2ccc(CO)cc2Cl)c1,active
2,Cn1c(SCc2ccon2)nc2ccccc2c1=O,inactive
3,COC(=O)c1ccc2c(c1)C(C)(C)C(/C=C/c1ccc(OC)c(OC)c1OC)=[N+]2C,active
4,Cc1ccc(C(=O)Nc2ccccc2OC(F)F)cc1,inactive
5,CCC1=Nc2cc(C(=O)NCCCOC(C)C)ccc2Sc2ccccc21,inactive
6,CCn1cnc2c1c(=O)n(Cc1csc(-c3ccccc3)n1)c(=O)n2Cc1ccccc1,inactive
7,COC(=O)CNC(=O)[C@@]1(C)C=C[C@@H](Cc2ccccc2)N1C(C)=O,inactive
8,C=CCn1c(SCc2c(C)noc2C)nc2ccccc2c1=O,active
9,CO/N=C/C(=N\Nc1ccc(C)cc1)C(=O)c1ccc(OC)cc1,inactive
10,Oc1c(C(Nc2nc3ccccc3s2)c2ccco2)ccc2cccnc12 (stereo unspecified),inactive
11,c1ccc(-c2noc(-c3cccnc3)n2)nc1,inactive
12,Cc1cc(NCCCn2ccnc2)n2nc(C)c(-c3ccc(Cl)cc3)c2n1,inactive
13,CCC1=C/C(=C/N(C)c2ccccc2)C(=O)S1,inactive
14,O=C(c1cc(-c2cccs2)nc2ccccc12)N1CCN(S(=O)(=O)c2cccc(F)c2)CC1,inactive
15,COCc1nnc(NC(=O)c2cc(Cl)ccc2OC)s1,inactive
16,O=C(CC(Nc1ccc(Cl)cc1)C(=O)O)c1ccccc1 (stereo unspecified),inactive
17,O=S(=O)(/N=C(\c1ccccc1)N1CCOCC1)c1cccs1,inactive
18,Cc1cc(C)n(Cc2ccccc2F)c(=O)c1C#N,inactive
19,Cc1cccc(-c2noc(-c3ccc(F)cc3)n2)c1,active
20,Cc1ccc(-n2c(C)cc(/C=c3/sc4nc5ccccc5n4c3=O)c2C)cc1,inactive
21,COC(=O)C(C)Oc1ccc(=O)[nH]n1 (stereo unspecified),inactive
22,O=C(Nc1cnccn1)c1cccc(C(F)(F)F)c1,inactive
23,CCCNC(=O)c1ccc(-c2nc3ccccc3s2)s1,inactive
24,CCOC(=O)c1c(C)sc2c1N(C(C)=O)c1cc(Cl)ccc1S2,inactive
